The campaign covered roughly 39,000 compounds. About 3,300 (8.5%) were called active. Many of the other results were omitted from the sample, so actives are more common in it than they were.

This assay relates to HepG2. Kind of assay: cytotoxicity call (relative viability < 0.9). To be noted: 10 µM.
Take `C[C@@H]1CCCCO[C@H](CN(C)Cc2ccc(Cl)c(Cl)c2)[C@@H](C)CN([C@H](C)CO)C(=O)c2cc(NS(=O)(=O)c3ccccc3)ccc2O1`: the cytotoxicity call was “inactive”.

In the case of `OC[C@H]1O[C@H]([S][Au])[C@H](O)[C@@H](O)[C@@H]1O`, the cytotoxicity call is “active”.

Turning to `C[C@@H]1CN([C@@H](C)CO)C(=O)c2cccc(NC(=O)Nc3ccccc3)c2O[C@@H]1CN(C)Cc1ccc(-c2ccccc2)cc1`, the cytotoxicity call is “active”.

In the case of `O=C(CC(=O)N1CCOCC1)N1CCOCC1`, the cytotoxicity call is “inactive”.

For the compound `COc1ccc(NC(=O)Nc2ccc3c(c2)C(=O)N([C@H](C)CO)C[C@H](C)[C@H](CN(C)S(=O)(=O)c2c(C)noc2C)OCCCC[C@H](C)O3)cc1`, the cytotoxicity call was “inactive”.

On to `C[C@H](CO)N1C[C@H](C)[C@@H](CN(C)C(=O)Nc2ccc3c(c2)OCO3)OCCCC[C@H](C)Oc2ccc(NC(=O)Nc3ccc(C(F)(F)F)cc3)cc2C1=O`, for which the cytotoxicity call was “inactive”.

Take `C[C@@H]1CN([C@H](C)CO)C(=O)c2cc(N(C)C)ccc2O[C@@H](C)CCCCO[C@@H]1CN(C)C(=O)Nc1ccc(C(F)(F)F)cc1`: the cytotoxicity call is “inactive”.

Consider `O=C(C[C@H]1CC[C@@H]2[C@H](COC[C@@H](O)CN2C(=O)Nc2ccc(F)cc2)O1)NCCCN1CCOCC1`, for which the cytotoxicity call is “inactive”.

In the case of `C[C@@H]1CCCCO[C@@H](CN(C)S(=O)(=O)c2cccs2)[C@@H](C)CN([C@@H](C)CO)C(=O)c2cc(NC(=O)Cc3ccccc3)ccc2O1`, the cytotoxicity call was “inactive”.

Turning to `COc1ccc2c3c([nH]c2c1)[C@@H](CO)N(CC1CCCC1)C[C@]13CCN(CC1)C(=O)c1ccc(cc1)F`, the cytotoxicity call is “inactive”.

Take `C[C@H]1CCCCO[C@@H](CN(C)C(=O)Nc2cccc3ccccc23)[C@@H](C)CN([C@@H](C)CO)C(=O)c2cc(NS(C)(=O)=O)ccc2O1`: the cytotoxicity call was “inactive”.

On to `C[C@H](CO)N1C[C@H](C)[C@H](CN(C)C(=O)Nc2ccc(C(F)(F)F)cc2)Oc2ccc(NC(=O)Cc3cn(C)c4ccccc34)cc2CC1=O`, for which the cytotoxicity call was “inactive”.

As to `C[C@@H]1CN([C@@H](C)CO)C(=O)c2cc(NS(=O)(=O)c3ccc(F)cc3)ccc2O[C@@H](C)CCCCO[C@H]1CN(C)Cc1ccc2c(c1)OCO2`, the cytotoxicity call was “inactive”.

As to `C[C@H]1CNC(=CC(=O)c2ccccc2)C(=O)N1`, the cytotoxicity call was “inactive”.

Regarding `COC(=O)[C@H](Cc1ccccc1)N1CC2=C[C@H](C3CC3)n3c(=O)n(C)c(=O)n3[C@@H]2[C@H]1[C@H](O)Cc1ccccc1`, the cytotoxicity call was “inactive”.

Consider `C[C@@H]1CN([C@@H](C)CO)C(=O)c2cc(NS(=O)(=O)c3ccccc3)ccc2O[C@H]1CN(C)Cc1ccc(Cl)c(Cl)c1`, for which the cytotoxicity call is “inactive”.

Regarding `O=C1N(Cc2ccccc2)Cc2ccccc2C[C@@]12N=C(c1ccc(OCCCO)cc1)O[C@H]2c1ccccc1`, the cytotoxicity call is “active”.

As to `C[C@@H]1CN([C@H](C)CO)C(=O)c2cc(NC(=O)Nc3ccccc3)ccc2O[C@H]1CN(C)Cc1ccc(Cl)c(Cl)c1`, the cytotoxicity call is “inactive”.

Regarding `C[C@H](CO)N1C[C@H](C)[C@H](CN(C)Cc2ccc(C(F)(F)F)cc2)OCCCC[C@H](C)Oc2ccc(NC(=O)Nc3ccc(F)cc3)cc2C1=O`, the cytotoxicity call was “active”.

With `C[C@H](CO)N1C[C@H](C)[C@H](CN(C)S(=O)(=O)c2cccs2)Oc2ncc(-c3ccc(F)cc3)cc2C1=O`, the cytotoxicity call was “inactive”.

As for `C[C@H]1CN([C@@H](C)CO)C(=O)c2cc(NC(=O)Nc3ccc(C(F)(F)F)cc3)ccc2O[C@H]1CN(C)S(=O)(=O)c1ccc(F)cc1`, the cytotoxicity call is “active”.

For `CS(=O)(=O)Nc1ccc2c(c1)C(=O)NC2=O`, the cytotoxicity call is “inactive”.

Regarding `Cc1cc(C)n(C(=O)Cn2cc([N+](=O)[O-])cn2)n1`, the cytotoxicity call was “inactive”.

`C[C@@H]1CCCCO[C@@H](CN(C)C(=O)C2CCCCC2)[C@@H](C)CN([C@@H](C)CO)C(=O)c2cc(NC(=O)Nc3ccccc3)ccc2O1`: the cytotoxicity call is “active”.

Consider `C[C@@H]1CCCCO[C@H](CN(C)CC2CCCCC2)[C@H](C)CN([C@@H](C)CO)C(=O)c2cc(NS(=O)(=O)c3ccc(F)cc3)ccc2O1`, for which the cytotoxicity call is “inactive”.

As for `COC(=O)c1cc(-c2ccccc2)c(=O)n2c1N(C)[C@@]1(COCc3ccc(OC)cc3)Oc3ccccc3[C@@H]2[C@H]1CO[Si](C)(C)C(C)(C)C`, the cytotoxicity call was “inactive”.

For `CN1C(=O)c2cc(NC(=O)c3ccc(C(F)(F)F)cc3)ccc2OC[C@@H]2O[C@H](CC(=O)NC3Cc4ccccc4C3)CC[C@H]21`, the cytotoxicity call was “inactive”.

On to `C[C@@H]1CN([C@@H](C)CO)C(=O)Cc2cc(NC(=O)Cn3cnnn3)ccc2O[C@@H]1CN(C)Cc1ccc(-c2ccccc2)cc1`, for which the cytotoxicity call was “inactive”.

`C[C@@H]1CN([C@H](C)CO)S(=O)(=O)c2ccc(C#CCN(C)C)cc2O[C@H]1CN(C)Cc1ccc(F)cc1`: the cytotoxicity call is “active”.

`C[C@H]1CN([C@@H](C)CO)C(=O)Cc2cc(NS(=O)(=O)c3cn(C)cn3)ccc2O[C@@H]1CN(C)CC1CCCCC1`: the cytotoxicity call was “inactive”.

As for `CN1CCCN=C1C=Cc1cccc(O)c1.O=C(O)c1cc2ccccc2c(Cc2c(O)c(C(=O)O)cc3ccccc23)c1O`, the cytotoxicity call was “inactive”.

`CC/1=C(CCC(=O)O)/C/2=C/c3[nH]c(c(c3CCC(=O)O)C)/C=C/3\N=C(/C=C/4\N=C(\C=C1/N2)C(=C4C)C=C)C(=C3C)C=C`: the cytotoxicity call was “active”.

With `COc1ccc(NC(=O)Nc2ccc3c(c2)C(=O)N([C@H](C)CO)C[C@@H](C)[C@H](CN(C)Cc2ccc4c(c2)OCO4)OCCCC[C@@H](C)O3)cc1`, the cytotoxicity call is “inactive”.

As to `C[C@@H]1CN([C@H](C)CO)C(=O)c2cc(NC(=O)C3CCCCC3)ccc2O[C@@H](C)CCCCO[C@@H]1CN(C)S(=O)(=O)c1ccc(F)cc1`, the cytotoxicity call is “inactive”.

On to `C[C@@H]1CN([C@@H](C)CO)C(=O)c2cc(NC(=O)NC3CCCCC3)ccc2O[C@@H](C)CCCCO[C@H]1CN(C)C(=O)C1CCCCC1`, for which the cytotoxicity call was “active”.

In the case of `O=c1c(O)cccc2cc(O)c(O)c(O)c12`, the cytotoxicity call was “inactive”.

As to `C[C@H](CO)N1C[C@H](C)[C@@H](CN(C)S(=O)(=O)c2ccc(F)cc2)Oc2ccc(NS(C)(=O)=O)cc2C1=O`, the cytotoxicity call was “inactive”.

For the compound `C[C@H](CO)N1C[C@H](C)[C@H](CN(C)S(=O)(=O)c2cn(C)cn2)Oc2c(NC(=O)Nc3ccc(F)cc3)cccc2C1=O`, the cytotoxicity call is “inactive”.

On to `C[C@@H]1CN([C@H](C)CO)C(=O)c2cc(NC(=O)c3ccncc3)ccc2O[C@@H](C)CCCCO[C@H]1CN(C)S(=O)(=O)c1cn(C)cn1`, for which the cytotoxicity call is “inactive”.

Consider `C[C@@H]1CN([C@H](C)CO)C(=O)c2cc(Br)cnc2O[C@H]1CN(C)C(=O)Nc1ccc2c(c1)OCO2`, for which the cytotoxicity call is “inactive”.

As for `COc1cc2c(cc1OC)-c1c(oc3c4c(ccc3c1=O)OC(C)(C)C=C4)CO2`, the cytotoxicity call was “active”.

As for `C[C@H]1CN([C@@H](C)CO)C(=O)c2cc(C#CC3(O)CCCC3)cnc2O[C@@H]1CN(C)C(=O)Cc1ccccc1`, the cytotoxicity call was “inactive”.

Turning to `O=C(C[C@@H]1CC[C@H]2[C@@H](COC[C@@H](O)CN2S(=O)(=O)c2ccccc2F)O1)NCc1ccccc1Cl`, the cytotoxicity call was “inactive”.

Regarding `C[C@H]1CN([C@@H](C)CO)C(=O)c2cccc(NS(=O)(=O)c3ccc(Cl)cc3)c2O[C@@H]1CN(C)Cc1ccc(C(F)(F)F)cc1`, the cytotoxicity call was “inactive”.

Take `CC(C)C[C@@H]1NC(=O)[C@@H]2C[C@H](C(=O)NCCCCCNC(=O)CS)[C@H](c3cccc(OCCO)c3)N2C1=O`: the cytotoxicity call is “inactive”.

Take `C[C@@H]1CCCCO[C@@H](CN(C)Cc2ccc(C(F)(F)F)cc2)[C@@H](C)CN([C@@H](C)CO)C(=O)c2cc(NC(=O)Nc3ccc(F)cc3)ccc2O1`: the cytotoxicity call is “inactive”.

In the case of `C[C@H]1CN([C@@H](C)CO)C(=O)c2cccc(NC(=O)Nc3ccc(C(F)(F)F)cc3)c2O[C@@H]1CN(C)Cc1ccc(C(=O)Nc2ccccc2N)cc1`, the cytotoxicity call was “inactive”.

In the case of `COc1ccc(NC(=O)Nc2ccc3c(c2)CC(=O)N([C@H](C)CO)C[C@H](C)[C@@H](CN(C)Cc2ccc(Oc4ccccc4)cc2)O3)cc1`, the cytotoxicity call is “inactive”.

Regarding `CC(C)CC#Cc1cnc2c(c1)C(=O)N([C@@H](C)CO)C[C@@H](C)[C@H](CN(C)S(=O)(=O)c1ccccc1)O2`, the cytotoxicity call was “inactive”.

Consider `C[C@H]1CN([C@@H](C)CO)C(=O)CCCn2cc(nn2)CO[C@H]1CN(C)C(=O)c1ccc(N2CCN(C)CC2)cc1`, for which the cytotoxicity call is “inactive”.

`COc1ccc(S(=O)(=O)Nc2cccc3c2O[C@H](CN(C)C(=O)NC(C)C)[C@H](C)CN([C@@H](C)CO)C3=O)cc1`: the cytotoxicity call was “inactive”.

Take `C[C@@H]1CCCCO[C@H](CN(C)S(=O)(=O)c2ccc(F)cc2)[C@@H](C)CN([C@H](C)CO)C(=O)c2cc(NC(=O)NC3CCCCC3)ccc2O1`: the cytotoxicity call is “active”.

Turning to `C=CCC[C@@H](Cc1ccc(F)cc1)C(=O)O[C@H](CNC(=O)[C@@H](CC=C)CC(=O)N(CCO)Cc1ccccc1)c1ccccc1`, the cytotoxicity call is “inactive”.

As to `C[C@H](CO)N1C[C@H](C)[C@H](CN(C)S(=O)(=O)c2cccc(F)c2)Oc2ncc(Br)cc2C1=O`, the cytotoxicity call was “inactive”.

Consider `O=C(O)CNc1ncccc1O`, for which the cytotoxicity call was “inactive”.

In the case of `C[C@H](CO)N1C[C@H](C)[C@H](CN(C)S(=O)(=O)c2ccc(F)cc2)OCCCC[C@H](C)Oc2ccc(NS(=O)(=O)c3cn(C)cn3)cc2C1=O`, the cytotoxicity call is “inactive”.

`C[C@@H]1CN([C@@H](C)CO)C(=O)Cc2cc(NC(=O)NC3CCCCC3)ccc2O[C@H]1CN(C)Cc1ccc(Oc2ccccc2)cc1`: the cytotoxicity call was “inactive”.

As to `Cl.NC[C@H](N)C(=O)O`, the cytotoxicity call was “inactive”.

Turning to `NCCc1nc(-c2ccccc2)cs1`, the cytotoxicity call is “inactive”.

Consider `OCCc1ccc(O)c(O[C@H]2O[C@@H](CO)[C@@H](O)[C@@H](O)[C@@H]2O)c1`, for which the cytotoxicity call was “inactive”.

Regarding `O=C1OC(=O)[C@H]2[C@@H]1[C@H]1CC[C@H]2O1`, the cytotoxicity call is “active”.

Turning to `COc1ccc(NC(=O)Nc2ccc3c(c2)C(=O)N([C@H](C)CO)C[C@@H](C)[C@H](CN(C)S(=O)(=O)c2ccc(F)cc2)OCCCC[C@H](C)O3)cc1`, the cytotoxicity call is “active”.

Consider `O=C(Nc1cc(Cl)cc(Cl)c1O)c1c(O)c(Cl)cc(Cl)c1Cl`, for which the cytotoxicity call was “inactive”.

As to `Cc1ccc(S(=O)(=O)Oc2ccc(/N=N/c3ccc(-c4ccc(/N=N/c5c(O)ccc6cc(S(=O)(=O)O)cc(S(=O)(=O)O)c56)c(C)c4)cc3C)cc2)cc1`, the cytotoxicity call was “inactive”.

As to `C[C@H](CO)N1C[C@H](C)[C@@H](CN(C)C(=O)Nc2ccc(C(F)(F)F)cc2)OCCCC[C@H](C)Oc2ccc(NC(=O)NC3CCCCC3)cc2C1=O`, the cytotoxicity call was “inactive”.

In the case of `C[C@@H]1CN([C@H](C)CO)S(=O)(=O)c2ccc(-c3ccc(F)cc3)cc2O[C@@H]1CN(C)C(=O)C1CCOCC1`, the cytotoxicity call was “inactive”.

On to `C[C@@H]1CN([C@H](C)CO)C(=O)Cc2cc(NC(=O)CCCN(C)C)ccc2O[C@H]1CN(C)Cc1ccc(Oc2ccccc2)cc1`, for which the cytotoxicity call was “active”.

As to `C[C@@H]1CN([C@@H](C)CO)C(=O)c2cc(NS(=O)(=O)c3ccc(Cl)cc3)ccc2O[C@@H](C)CCCCO[C@@H]1CN(C)Cc1ccncc1`, the cytotoxicity call was “inactive”.

As for `C[C@H](CO)N1C[C@H](C)[C@H](CN(C)CC2CCCCC2)Oc2c(NC(=O)Nc3ccc(F)cc3)cccc2C1=O`, the cytotoxicity call was “inactive”.

In the case of `C[C@@H]1CN([C@@H](C)CO)S(=O)(=O)c2ccc(C#CC3CCCCC3)cc2O[C@@H]1CN(C)C(=O)Cc1ccncc1`, the cytotoxicity call was “inactive”.

On to `O=CN[C@H](Cc1ccccc1)C(=O)O`, for which the cytotoxicity call is “inactive”.

Take `Cc1cc(=O)oc2cc(O)c(O)cc12`: the cytotoxicity call was “inactive”.

Consider `CC(C)(C)[C@H]1CCc2c(sc3nc(-c4ccccc4)cn23)C1`, for which the cytotoxicity call was “inactive”.

These data come from the antibiotic and cytotoxicity screens of Wong et al. (2023).
